Hits are enriched below; roughly 13% of the tested compounds scored in any of these assays.
USP17 inh = inhibitors of human USP17 deubiquitinase | Ubiquitin carboxyl-terminal hydrolase 17-like protein 5 (Homo sapiens), A8MUK1 | purified USP17, Ub-rhodamine cleavage fluorescence, 3 h | 6.5% of 47,000 active | AID 1645855, 2021 | inhibition, % at 50 µM
USP28 inh = inhibitors of human USP28 deubiquitinase | inhibition, % at 25 µM | Ubiquitin carboxyl-terminal hydrolase 28 (Homo sapiens), Q96RU2 | purified USP28, Ub-rhodamine cleavage fluorescence, 30 min | 3% of 47,000 active | AID 1645857, 2021
Target sequence (Q96RU2 whole entry, looked up): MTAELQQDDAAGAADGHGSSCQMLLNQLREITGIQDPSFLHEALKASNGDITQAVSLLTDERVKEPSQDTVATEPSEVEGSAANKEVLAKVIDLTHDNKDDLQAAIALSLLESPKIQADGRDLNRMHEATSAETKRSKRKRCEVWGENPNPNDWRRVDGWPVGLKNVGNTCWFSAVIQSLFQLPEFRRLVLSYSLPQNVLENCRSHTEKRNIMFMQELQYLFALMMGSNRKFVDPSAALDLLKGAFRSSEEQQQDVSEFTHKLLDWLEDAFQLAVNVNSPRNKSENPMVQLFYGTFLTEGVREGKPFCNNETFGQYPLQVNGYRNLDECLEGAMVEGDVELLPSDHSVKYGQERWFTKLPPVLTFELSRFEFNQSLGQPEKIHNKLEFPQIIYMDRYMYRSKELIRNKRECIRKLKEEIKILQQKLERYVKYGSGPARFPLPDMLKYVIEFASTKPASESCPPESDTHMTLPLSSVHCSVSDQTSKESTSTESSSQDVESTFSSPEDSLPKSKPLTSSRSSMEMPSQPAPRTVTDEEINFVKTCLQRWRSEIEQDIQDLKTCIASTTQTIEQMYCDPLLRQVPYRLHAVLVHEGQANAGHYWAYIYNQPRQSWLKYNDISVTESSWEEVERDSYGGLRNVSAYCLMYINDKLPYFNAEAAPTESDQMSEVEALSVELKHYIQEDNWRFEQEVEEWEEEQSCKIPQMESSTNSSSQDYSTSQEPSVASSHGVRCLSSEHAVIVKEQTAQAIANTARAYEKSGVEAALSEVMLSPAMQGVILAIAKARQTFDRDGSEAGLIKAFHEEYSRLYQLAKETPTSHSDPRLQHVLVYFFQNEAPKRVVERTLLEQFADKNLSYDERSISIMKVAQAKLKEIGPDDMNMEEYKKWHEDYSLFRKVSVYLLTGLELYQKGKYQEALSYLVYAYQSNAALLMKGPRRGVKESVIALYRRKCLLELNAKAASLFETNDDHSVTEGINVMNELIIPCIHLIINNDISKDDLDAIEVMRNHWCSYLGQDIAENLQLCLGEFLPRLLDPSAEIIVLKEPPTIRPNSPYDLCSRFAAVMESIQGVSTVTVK
USP10 block = inhibitors of human USP10 deubiquitinase. Ubiquitin carboxyl-terminal hydrolase 10 (Homo sapiens), Q14694. purified USP10, Ub-rhodamine fluorescence, 60 min. inhibition, % at 20 µM. 1.1% of 47,000 active. AID 1645856, 2021
USP30 block = inhibitors of human USP30 deubiquitinase; purified USP30, Ub-rhodamine cleavage fluorescence; inhibition, % at 25 µM; 5.3% of 47,000 active; AID 1645860, 2021
USP8 block = inhibitors of human USP8 deubiquitinase. purified USP8, Ub-rhodamine cleavage fluorescence, 30 min. inhibition, % at 20 µM. 4.2% of 47,000 active. AID 1645853, 2021
The depositor's hits bear a star; i = inactive; . = not tested or not shown. No stated cut-off is given here; in the data, active means inhibition above about 30%; inactive means the rest.

SMILES	USP17 inh	USP28 inh	USP10 block	USP30 block	USP8 block
O=C(CCn1c(=O)c2ccccc2n(Cc2ccccc2F)c1=O)N1CC=C(c2ccccc2)CC1	5.3	2.1	12.5	25.2	8.6
c1cncc(-c2n[nH]c(C3CCCNC3)n2)c1 (stereo not drawn)	7.9	4.2	3.9	9.6	10.3
CCOc1cc(N2CCOCC2)c(OCC)cc1NC(=O)c1cc2c(s1)CCC2	36.0*	13.0	29.9	11.4	49.6*
Cc1ccc(N2CCN(c3nc4ccc(C)cc4nc3-n3nc(C)cc3C)CC2C)cc1 (stereo not drawn)	-8.4	-20.2	0.0	-43.7	-4.3
COc1ccc(-c2cnn(C(C)(C)C)c2)cc1	2.6	0.0	0.0	2.1	-4.3
COc1cc2cc3c(c(O)c2c(O)c1-c1c(OC)cc2cc4c(c(O)c2c1O)C(=O)OC1CC(C)OC41)C(=O)OC1CC(C)OC31 (stereo not drawn)	60.5*	6.7	29.5	-62.3	58.2*
Cc1nc(-c2ccc(S(=O)(=O)N3c4ccccc4CC3C)cc2)co1 (stereo not drawn)	-15.9	-11.2	-4.7	-36.1	-36.6
O=C(NCCc1c[nH]c2ccccc12)c1noc2c1CCc1sccc1-2	31.9*	22.4	7.7	-55.1	9.0
CSc1nc2ncn(CC(=O)Nc3cccc(Cl)c3)c(=O)c2s1	60.2*	0.7	-0.2	17.3	32.8*
CC(=O)CSc1nc2sc3c(c2c(=O)n1-c1ccccc1)CCCC3	16.4	6.9	23.7	30.1*	10.2
COc1ccc(C(=O)CSc2nc3ccccc3n2C)c(F)c1	-12.1	-9.1	3.4	-32.5	-36.1
COc1ccc(CCNC(=O)CN2CCN(Cc3ccc(Cl)cc3)C2=O)cc1OC	-1.8	3.1	-1.8	-13.3	3.6
N#Cc1cccc(CN2CCC3(CC2)CCN(c2ncccn2)CC3)c1	-24.1	-3.5	-0.2	1.0	-79.4
CCN1CCN(C2=NS(=O)(=O)C(c3ccc(OC)cc3)=C2C)CC1	10.4	8.5	1.4	9.1	2.6
CC(C(=O)Nc1ccc2c(c1)OCCO2)N1CCN(c2ccccc2Cl)CC1 (stereo not drawn)	-16.7	-6.7	0.0	-24.2	-0.6
Cc1ccc(Cn2nnc(C(=O)N3CCCC3)c2-n2cccc2)cc1	9.2	13.2	-6.1	-30.9	17.9
Cc1nc(CNC(=O)C(C)Oc2ccccc2Cl)cs1 (stereo not drawn)	-1.5	-6.2	-1.9	9.5	-0.1
CCOc1ccc(NC(=O)Cn2c(=O)n(CCCCC(=O)NCCc3ccccc3)c(=O)c3ccccc32)cc1	16.8	8.3	15.2	28.1	18.6
CCCOc1c(Br)cc(C(=O)Nc2ccccc2OC)cc1OC	16.3	11.3	4.3	10.3	6.1
Cc1cc(F)ccc1NC(=O)C1CCN(c2cnc(N3CCCCC3)nc2)CC1	-12.1	33.2*	-3.6	-7.2	30.6*
Cn1c(=O)cc(SCC(=O)NC2CCN(Cc3ccccc3)CC2)c2ccc(Cl)cc21	33.5*	18.4	-1.5	50.2*	-3.1
COc1cc2c(cc1OC)-c1cc(Oc3ccc4cccnc4c3)nc(=O)n1CC2	49.2*	4.7	-10.0	-38.0	35.5*
CCN1CCN(C(=O)c2ccc3c(c2)NC(=O)C2CCCCN32)CC1 (stereo not drawn)	-0.5	-9.4	-3.6	-43.3	-9.6
O=C1CC2C3CCC(=O)c4c(O)ccc(c43)C2(O)c2cccc(O)c21 (stereo not drawn)	46.9*	36.9*	10.4	-0.3	34.6*
Clc1ccc(CN2CCc3nc(Nc4ccc5c(c4)OCO5)ncc3C2)cc1	2.5	-1.2	6.4	-16.3	30.1*
SMILES	USP17 inh	USP28 inh	USP10 block	USP30 block	USP8 block
O=C(Nc1ccc(Cl)cc1Cl)c1ccn(COc2ccccc2F)n1	35.7*	17.6	0.4	44.9*	20.2
O=C(Cn1cnc2c(cnn2-c2ccccc2)c1=O)Nc1cccc([N+](=O)[O-])c1	42.3*	-12.4	2.4	-20.2	15.5
Cc1ccc(-c2onc(C)c2C)cc1S(=O)(=O)NCc1ccccc1	21.9	15.1	10.0	34.8*	11.1
N#Cc1cccc(C(=O)Nc2ccc3c(N4CCCC4)ncnc3c2)c1	0.6	-1.0	-1.6	8.6	-0.4
O=C(Nc1ccccn1)c1noc2c1CCc1sccc1-2	36.5*	2.9	4.9	-51.1	88.5*
Cc1cc(OCC(=O)Nc2ccccc2C)nc(N2CCCCCC2)n1	27.7	20.9	-0.9	35.6*	25.9
O=[N+]([O-])c1cccc(CN2CCC(c3nc4ccccc4[nH]3)CC2)c1	-16.0	16.0	-2.4	21.6	-100.3
COc1ccc(C(NS(=O)(=O)c2ccc(S(=O)(=O)N3CCOCC3)cc2)c2ccccc2)cc1 (stereo not drawn)	9.0	11.6	9.0	35.9*	-30.0
O=C(CCc1ccccc1)N(CC1CCCO1)c1nc2ccccc2s1 (stereo not drawn)	21.0	21.9	3.5	55.8*	6.2
Cc1cc2n(n1)CCCN2C(=O)CCC(=O)Nc1cc(F)ccc1F	-8.2	-4.4	0.0	-6.6	-17.5
O=C1C(NS(=O)(=O)Cc2ccc(Cl)cc2)CCN1c1ccccc1 (stereo not drawn)	17.8	8.0	5.4	15.7	31.4*
CCC(C(=O)Nc1nnc2n1CCCS2)c1ccccc1 (stereo not drawn)	13.2	4.8	0.8	6.0	21.6
COc1ccc(CNc2c(S(=O)(=O)c3ccccc3)cnc3ccccc23)cc1	10.8	6.1	8.3	35.1*	9.3
O=C(c1cc(-c2ccncc2)c(N2CCOCC2)s1)N1CCCC(O)C1 (stereo not drawn)	-0.2	-8.9	0.1	-0.1	10.8
COc1cc(C(=O)Nc2ccccc2Cc2ccccc2)cc(OC)c1OC	32.1*	3.6	1.7	36.4*	14.2
Cc1nc(-c2ccc(-n3cc(C(=O)Nc4cccc(F)c4)c(C)n3)cc2)no1	51.3*	6.8	2.8	15.7	8.9
Cc1ccc(NS(=O)(=O)c2cc(C(=O)NCc3ccco3)ccc2Cl)cc1C	14.0	20.9	10.3	14.7	24.7
Cc1cccc(NC(=O)Cn2cc(C(=O)N3CCCCC3)c(=O)c3ccc(C)nc32)c1	2.8	0.2	-4.9	12.1	-0.3
O=S(=O)(Nc1nc2ccc(S(=O)(=O)N3CCCC3)cc2s1)c1ccc(F)cc1	9.4	-6.8	13.7	-48.0	-1.6
N#Cc1ccc(N2CCN(S(=O)(=O)c3ccc(Cl)cc3)CC2)cc1	6.2	15.7	13.0	30.9*	19.3
Cc1noc2ncc(-c3nnc(C(C)(C)c4ccccc4)o3)cc12	-58.4	-78.8	-4.3	-219.9	-32.8
Cc1ccc(-c2nc(NC(=O)Nc3ccc(Cl)cc3)sc2C)cc1	60.3*	-0.2	15.2	14.9	9.7
O=C(Nc1nc2c(s1)CN(C(=O)c1cc(-c3ccco3)on1)CC2)C1CCCO1 (stereo not drawn)	33.3*	20.2	-1.6	-136.0	58.9*
COc1ccc(-c2c(C)nc3c(-c4ccsc4)cnn3c2N)cc1	6.3	9.4	3.0	19.1	31.5*
CCN1CCC2(CN(Cc3cccnc3)CC23CCN(C(=O)C(C)C)CC3)C1=O (stereo not drawn)	-16.3	-21.6	-0.4	-57.6	-9.8
